# Measured values from PubChem BioAssay (NCI).
# About 83,000 compounds went through this panel and 20% of them were active in at least one assay; those are over-represented in the sample as a whole.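 The endpoint reported here, percent growth, reads 100 for growth as untreated, 0 for no net growth and -100 for all cells dead.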 A number with no mark means an inactive call. Calls of active or inactive are those of the source. Rule for the calls: active = growth percent below 10; inactive = the rest.
# Tests used:
# Test in all cases: NCI-60 one-dose screen, 48 h (100 = growth as untreated, 0 = no growth, -100 = all killed)
# Conditions in all cases: 10 µM unless noted
# HCT-15 colon = test system: HCT-15 colon
# HT29 colon = test system: HT29 colon
# SNB-75 CNS = test system: SNB-75 CNS
# SNB-19 CNS = test system: SNB-19 CNS
# U251 CNS = test system: U251 CNS
# PC-3 prostate = test system: PC-3 prostate
# SK-MEL-5 melanoma = test system: SK-MEL-5 melanoma
# UACC-62 melanoma = test system: UACC-62 melanoma
# LOX IMVI melanoma = test system: LOX IMVI melanoma
# SK-MEL-28 melanoma = test system: SK-MEL-28 melanoma
Structure (SMILES),growth (HCT-15 colon),growth (HT29 colon),growth (SNB-75 CNS),growth (SNB-19 CNS),growth (U251 CNS),growth (PC-3 prostate),growth (SK-MEL-5 melanoma),growth (UACC-62 melanoma),growth (LOX IMVI melanoma),growth (SK-MEL-28 melanoma)
C=C1C(=O)O[C@H]2[C@H]1CC/C(C(=O)NCCOCCOCC(=O)Nc1ccc(OC)c(C(N)=O)c1O)=C\CC[C@@]1(C)O[C@@H]21,101%,88.1%,83.1%,95.1%,89.8%,97%,102%,92.6%,95.3%,84.7%
O=C(O)c1ccc2nc(-c3ccc(OCCCCCOc4ccc(-c5nc6ccc(C(=O)O)cc6[nH]5)cc4)cc3)[nH]c2c1,74.3%,51.4%,96%,59.6%,96.4%,90%,3.26% (active),53%,82%,46.9%
O=C1c2ccccc2OC=C(c2ccccc2)N1CCCCN1CCCCC1,86.2%,13.6%,76.1%,50.7%,30.3%,23.3%,84.5%,69.1%,54.5%,87.3%
Oc1ccc(O)c(-[n+]2ccccc2)c1,105%,93.6%,104%,100%,97.1%,92.5%,97.7%,103%,95.7%,116%
Nc1ncnc2c1c(-c1ccc(Oc3ccccc3)cc1)nn2C[C@H]1SSC[C@H]1O,26.6%,-59.1% (active),3.26% (active),45.9%,21.1%,50.7%,-92.5% (active),-48.8% (active),-57.7% (active),-16.3% (active)
CCc1ccc(C2=C/C(=C/c3ccc(Cl)cc3)C(=O)N2CCc2ccc(S(N)(=O)=O)cc2)cc1,17.7%,6.46% (active),52.5%,54.6%,25.1%,11.5%,41.4%,31.2%,24.3%,38.2%
CC(C(=O)O)N1C(N)=NNC1c1ccccc1O (stereo not given),68.4%,99.3%,74.4%,88.5%,85.9%,83.3%,85.5%,81.9%,78.3%,106%
FC(F)(F)c1cn(CCN2CCOCC2)c2ncnc(Cl)c12,14.9%,72.7%,78.1%,22.5%,71.2%,28.1%,42.5%,53.2%,-63.9% (active),72.4%
Nc1ncnc2c1c(-c1ccc(Oc3ccccc3)cc1)nn2C[C@H]1SSC[C@@H]1O,65.7%,5.36% (active),37.3%,66.5%,45.9%,64%,-73.9% (active),-66.7% (active),11.9%,-29.4% (active)
Cc1nc(-c2ccc(Cl)cc2)ccc1NC(=O)Nc1cccc(C(F)(F)F)c1,82.1%,75.7%,92.8%,108%,76.7%,80.5%,95.3%,95.6%,92.9%,110%
COc1ccc2c(c1)nnc1c3cccnc3[nH]c21,12.2%,-27.1% (active),-14.2% (active),11.5%,-4.49% (active),29.3%,46.2%,-0.424% (active),-30.8% (active),31.9%
Fc1ccc(Nc2ncnc3ccc(-c4cn[nH]c4)cc23)cc1Cl,60.4%,60.6%,40.5%,68.6%,61.8%,47.3%,40.4%,60%,49%,69.3%
COc1ccccc1NC(=O)COc1ccc(/C=C2/Oc3cc4occc4c(OC)c3C2=O)cc1OC,104%,113%,114%,105%,102%,92.2%,86.3%,91.6%,98.8%,111%
O=C(Nc1ccccc1F)Nc1ccccc1Cl,106%,91%,85.7%,97.1%,92.3%,108%,84%,73.2%,93.3%,96.9%
CC1OC(n2c3ccccc3c3c4c(c5c6ccccc6[nH]c5c32)C(=O)N(CCN[C@@H]2CCC[C@H]2N)C4=O)CC(O)C1O (stereo not given in full),70.2%,0.0923% (active),12.5%,14.8%,7.39% (active),9.72% (active),-48.6% (active),17.9%,0.411% (active),45.3%
O=C(CSc1nnc(-c2cc3c([nH]c4ccccc43)c(-c3cccc(O)c3)n2)n1-c1ccccc1)c1ccccc1,46.3%,64.9%,45.8%,84.2%,32.9%,40.2%,33.2%,69.8%,11.2%,71.5%
C[C@H]1C=C(C[C@@H](O)CCCCCCCCCC[C@@H](O)[C@H]2CCC(=O)O2)C(=O)O1,108%,109%,115%,96.7%,99.5%,89.4%,95.9%,92.2%,90.5%,124%
COc1ccc(C2=NN(C(=O)COc3ccc(Cl)cc3)C(O)(c3cc(F)c(Cl)cc3Cl)C2)cc1OC (stereo not given),4.88% (active),-75.9% (active),3.94% (active),62.7%,55.5%,32.1%,65.4%,52.5%,-35.6% (active),-51.6% (active)
COc1ccc(C[C@H](N)C(=O)N[C@@H]2[C@@H](CO)OC(n3cnc4c(N(C)C)ncnc43)[C@@H]2O)cc1 (stereo not given in full),71.6%,-63.8% (active),-40.7% (active),-4.27% (active),-91.6% (active),-6.6% (active),-96.6% (active),-81.3% (active),-61.9% (active),-64.4% (active)
Nc1nc(-c2cc3c(cc2Cl)NC(=O)/C3=C/c2ccc(Cl)cc2)cs1,49.6%,35.6%,49.1%,31.2%,21.8%,32.6%,6.5% (active),36%,12.6%,45.4%
COc1ccc(-c2nn(-c3ccc(NC(=O)Nc4cc(C(F)(F)F)cc(C(F)(F)F)c4)cc3)cc2-c2ccncc2)cc1Cl,9.81% (active),11.7%,34.4%,31.5%,11.8%,3.33% (active),9.61% (active),15.6%,15%,30.1%
O=S(=O)(Nc1cccc2cc(OS(=O)(=O)c3ccccc3)ccc12)c1ccccc1,34.4%,19.2%,49.6%,78.2%,48.5%,59%,53.4%,61%,55.4%,66.4%
Cc1cc(NCCN(C(C)C)C(C)C)nc(/N=C(\N)Nc2ccc(Cl)c(C(F)(F)F)c2)n1,-56.2% (active),-86.6% (active),-100% (active),-83.3% (active),-84.4% (active),-94% (active),-91.5% (active),-91.6% (active),-70.6% (active),-87.2% (active)
COc1cc(NS(=O)(=O)c2ccc(N)cc2)ncn1,108%,120%,104%,99.8%,102%,99.8%,103%,99.1%,94.3%,121%
COc1ccccc1S(=O)(=O)Nc1ccc2c3c(cc(-c4cnn(C)c4)nc13)C(=O)N2C,27.6%,18%,26.6%,50%,52%,42.1%,29.5%,18.2%,10.4%,63.1%
Cc1cc2nc(-c3c(N)ncc(C#N)c3-c3ccc(Cl)cc3)[nH]c2cc1C,67.2%,29.8%,56.6%,84.7%,18%,53.5%,71.9%,57.8%,51.7%,57.6%
Cc1cn(C2CC(F)C(CO)O2)c(=O)[nH]c1=O (stereo not given),107%,98.9%,81.8%,90.1%,96.7%,93.8%,74.4%,81.1%,97.7%,105%
